PubChem BioAssay (NCI)
“And” between values parts separate entries of the source, which are not always exact repeats. Equal entries are not always repeated. The panel holds about 83,000 compounds, 20% with a hit somewhere; the sample as a whole holds those more often.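 In brief: 96-well plates, 48 h treatment, single concentration, percent growth endpoint.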

Legend:
Experiment in all cases: NCI-60 one-dose screen, 48 h (100 = growth as untreated, 0 = no growth, -100 = all killed)
Conditions in all cases: 10 µM unless noted; active = growth percent below 10; inactive = the rest
DU-145 prostate = system: DU-145 prostate
K-562 leukemia = system: K-562 leukemia
MDA-MB-231 breast = system: MDA-MB-231 breast
RXF 393 renal = system: RXF 393 renal
SF-268 CNS = system: SF-268 CNS
SF-539 CNS = system: SF-539 CNS
UACC-257 melanoma = system: UACC-257 melanoma
M14 melanoma = system: M14 melanoma
HCT-15 colon = system: HCT-15 colon
HT29 colon = system: HT29 colon
SNB-75 CNS = system: SNB-75 CNS
SNB-19 CNS = system: SNB-19 CNS
U251 CNS = system: U251 CNS
PC-3 prostate = system: PC-3 prostate
SK-MEL-5 melanoma = system: SK-MEL-5 melanoma
UACC-62 melanoma = system: UACC-62 melanoma
LOX IMVI melanoma = system: LOX IMVI melanoma
SK-MEL-28 melanoma = system: SK-MEL-28 melanoma
MALME-3M melanoma = system: MALME-3M melanoma
SF-295 CNS = system: SF-295 CNS

Measured: growth

Nc1ncnc2c1ncn2C1OC(COP(=O)(O)O)C(O)C1O (stereo not given)
inactive: DU-145 prostate 120% | K-562 leukemia 119% | MDA-MB-231 breast 102% | RXF 393 renal 131% | SF-268 CNS 126% | SF-539 CNS 105% | UACC-257 melanoma 110% | M14 melanoma 111% | HCT-15 colon 109% | HT29 colon 114% | SNB-75 CNS 93.1% | SNB-19 CNS 103% | U251 CNS 112% | PC-3 prostate 101% | SK-MEL-5 melanoma 117% | UACC-62 melanoma 104% | LOX IMVI melanoma 108% | SK-MEL-28 melanoma 119%

CC(=O)OC(C)C(=O)NCC(C)O (stereo not given)
inactive: DU-145 prostate 104% | K-562 leukemia 97.9% | MALME-3M melanoma 108% | MDA-MB-231 breast 124% | RXF 393 renal 113% | SF-268 CNS 100% | SF-539 CNS 102% | UACC-257 melanoma 108% | M14 melanoma 97.8% | HCT-15 colon 100% | HT29 colon 110% | SNB-75 CNS 93.2% | SNB-19 CNS 110% | PC-3 prostate 96.6% | UACC-62 melanoma 122% | LOX IMVI melanoma 101% | SK-MEL-28 melanoma 105%

OC1COC(OCc2ccccc2)C(O)C1O (stereo not given)
inactive: DU-145 prostate 105% | K-562 leukemia 97.9% | MALME-3M melanoma 78.7% | MDA-MB-231 breast 109% | RXF 393 renal 103% | SF-268 CNS 106% | SF-295 CNS 101% | SF-539 CNS 105% | M14 melanoma 96.8% | HCT-15 colon 98% | HT29 colon 111% | SNB-75 CNS 90.5% | PC-3 prostate 105% | SK-MEL-5 melanoma 101% | UACC-62 melanoma 106% | LOX IMVI melanoma 94% | SK-MEL-28 melanoma 104%

C/C(=C\c1ccccc1)c1ccccn1
inactive: DU-145 prostate 112% | K-562 leukemia 105% | MALME-3M melanoma 102% | MDA-MB-231 breast 91% | SF-268 CNS 99.3% | SF-295 CNS 113% | SF-539 CNS 98.1% | UACC-257 melanoma 105% | M14 melanoma 108% | HCT-15 colon 103% | HT29 colon 113% | SNB-75 CNS 89.1% | SNB-19 CNS 92.1% | PC-3 prostate 98.7% | SK-MEL-5 melanoma 103% | LOX IMVI melanoma 112% | SK-MEL-28 melanoma 107%

NN1CCOC(c2ccccc2)C1 (stereo not given)
inactive: DU-145 prostate 102% | K-562 leukemia 10.3% | MDA-MB-231 breast 99.1% | RXF 393 renal 101% | SF-268 CNS 99.6% | SF-295 CNS 118% | SF-539 CNS 100% | UACC-257 melanoma 103% | M14 melanoma 90.9% | HCT-15 colon 101% | HT29 colon 113% | SNB-75 CNS 109% | SNB-19 CNS 101% | PC-3 prostate 94.3% | SK-MEL-5 melanoma 103% | UACC-62 melanoma 90.2% | LOX IMVI melanoma 94.6% | SK-MEL-28 melanoma 112%

O=C(O)CCCl
inactive: DU-145 prostate 114% | K-562 leukemia 111% | MALME-3M melanoma 115% | MDA-MB-231 breast 125% | RXF 393 renal 103% | SF-268 CNS 108% | SF-539 CNS 99.8% | UACC-257 melanoma 111% | M14 melanoma 129% | HT29 colon 108% | SNB-75 CNS 97.9% | SNB-19 CNS 104% | U251 CNS 101% | PC-3 prostate 96.8% | SK-MEL-5 melanoma 99.2% | UACC-62 melanoma 110% | LOX IMVI melanoma 104% | SK-MEL-28 melanoma 105%

O=CN1CCCCC1
inactive: DU-145 prostate 114% | K-562 leukemia 104% | MALME-3M melanoma 103% | MDA-MB-231 breast 104% | SF-268 CNS 105% | SF-295 CNS 97.8% | SF-539 CNS 99.8% | UACC-257 melanoma 104% | M14 melanoma 121% | HCT-15 colon 106% | HT29 colon 108% | SNB-75 CNS 94.3% | SNB-19 CNS 107% | U251 CNS 110% | PC-3 prostate 106% | SK-MEL-5 melanoma 100% | LOX IMVI melanoma 96.6% | SK-MEL-28 melanoma 110%

O=C(CO)C(O)C(O)C(O)C(O)CO (stereo not given)
inactive: DU-145 prostate 110% and 109% | K-562 leukemia 108% and 117% | MALME-3M melanoma 109% and 117% | RXF 393 renal 119% and 117% | SF-268 CNS 102% and 104% | SF-295 CNS 105% and 102% | SF-539 CNS 107% and 96.5% | UACC-257 melanoma 93.9% and 95.8% | M14 melanoma 103% and 96.2% | HCT-15 colon 103% | HT29 colon 109% | SNB-75 CNS 106% and 89.1% | SNB-19 CNS 104% and 103% | U251 CNS 95.7% and 95.4% | PC-3 prostate 101% and 96.1% | SK-MEL-5 melanoma 95.4% and 103% | UACC-62 melanoma 98.3% and 101% | LOX IMVI melanoma 103% and 98.5% | SK-MEL-28 melanoma 108% and 101%

CC(C)NC(=O)N/C=C(\C#N)C(N)=O
inactive: DU-145 prostate 107% | K-562 leukemia 116% | MALME-3M melanoma 89.3% | MDA-MB-231 breast 111% | RXF 393 renal 98.9% | SF-268 CNS 101% | SF-295 CNS 102% | SF-539 CNS 97.9% | M14 melanoma 95.3% | HCT-15 colon 101% | HT29 colon 107% | SNB-75 CNS 83.2% | SNB-19 CNS 110% | U251 CNS 114% | PC-3 prostate 94.9% | SK-MEL-5 melanoma 101% | UACC-62 melanoma 101% | LOX IMVI melanoma 97.2% | SK-MEL-28 melanoma 100%

CCOC(=O)c1c(C)cc(=O)oc1C
inactive: DU-145 prostate 114% | K-562 leukemia 89% | MALME-3M melanoma 87.7% | MDA-MB-231 breast 96.3% | RXF 393 renal 109% | SF-268 CNS 106% | SF-539 CNS 107% | UACC-257 melanoma 101% | M14 melanoma 98% | HCT-15 colon 102% | HT29 colon 103% | SNB-75 CNS 94% | SNB-19 CNS 96.2% | PC-3 prostate 92% | SK-MEL-5 melanoma 106% | UACC-62 melanoma 95.3% | LOX IMVI melanoma 105% | SK-MEL-28 melanoma 115%

COc1ccc(C(=O)CC(c2ccccc2)C(C#N)c2ccccc2)cc1 (stereo not given)
inactive: DU-145 prostate 92.2% | K-562 leukemia 80.7% | MALME-3M melanoma 97.2% | MDA-MB-231 breast 81% | RXF 393 renal 99.5% | SF-268 CNS 86.3% | SF-295 CNS 96.3% | SF-539 CNS 97.7% | UACC-257 melanoma 87.7% | M14 melanoma 88% | HCT-15 colon 96.5% | HT29 colon 82.3% | SNB-75 CNS 83.8% | SNB-19 CNS 92.4% | PC-3 prostate 64.8% | SK-MEL-5 melanoma 86.6% | LOX IMVI melanoma 85.2% | SK-MEL-28 melanoma 97%

c1ccc2c(c1)OC1OC2Oc2ccccc21
inactive: DU-145 prostate 113% | K-562 leukemia 96.1% | MALME-3M melanoma 113% | MDA-MB-231 breast 114% | RXF 393 renal 97.1% | SF-268 CNS 99.3% | SF-295 CNS 115% | SF-539 CNS 106% | UACC-257 melanoma 101% | HCT-15 colon 98.1% | HT29 colon 95.6% | SNB-75 CNS 90% | SNB-19 CNS 97.6% | U251 CNS 102% | PC-3 prostate 91.6% | SK-MEL-5 melanoma 103% | UACC-62 melanoma 92.5% | LOX IMVI melanoma 91.1% | SK-MEL-28 melanoma 103%

Nc1nc(N)c2[nH]cnc2n1
inactive: DU-145 prostate 73.1% | K-562 leukemia 76.5% | MALME-3M melanoma 125% | MDA-MB-231 breast 99.3% | SF-268 CNS 83.8% | SF-295 CNS 84.7% | SF-539 CNS 92.8% | UACC-257 melanoma 56.1% | M14 melanoma 88.2% | HCT-15 colon 107% | HT29 colon 101% | SNB-75 CNS 91.3% | SNB-19 CNS 96.1% | PC-3 prostate 79.3% | SK-MEL-5 melanoma 98.1% | UACC-62 melanoma 84.3% | LOX IMVI melanoma 83% | SK-MEL-28 melanoma 99.9%

CC(C)C(C)(C)c1ccc(O)cc1
inactive: DU-145 prostate 107% | K-562 leukemia 50.4% | MALME-3M melanoma 107% | MDA-MB-231 breast 108% | RXF 393 renal 112% | SF-268 CNS 99.8% | SF-295 CNS 118% | SF-539 CNS 99.4% | UACC-257 melanoma 104% | M14 melanoma 105% | HCT-15 colon 105% | HT29 colon 102% | SNB-75 CNS 97.8% | PC-3 prostate 93.1% | SK-MEL-5 melanoma 99.9% | UACC-62 melanoma 101% | LOX IMVI melanoma 98.4% | SK-MEL-28 melanoma 105%

CC(=O)NCC(=O)c1ccc([N+](=O)[O-])cc1
inactive: DU-145 prostate 109% | K-562 leukemia 101% | MALME-3M melanoma 101% | MDA-MB-231 breast 97.7% | SF-268 CNS 99.1% | SF-295 CNS 106% | SF-539 CNS 109% | UACC-257 melanoma 101% | M14 melanoma 109% | HCT-15 colon 111% | HT29 colon 107% | SNB-75 CNS 99.1% | SNB-19 CNS 103% | PC-3 prostate 98.4% | SK-MEL-5 melanoma 103% | UACC-62 melanoma 101% | LOX IMVI melanoma 95% | SK-MEL-28 melanoma 105%
